In PubChem BioAssay (NCATS):
Results filed as inconclusive are left out. Active and inactive are the calls of the source.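 Rule for the calls, unless noted: active = compounds whose dose series gives a full or clear partial fitted curve of increased nuclear translocation; inconclusive = weak partial curve or effect only at the top dose; inactive = no dose-dependent translocation response.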

Tested on: not listed separately
Experiment: Stat Signaling Pathway (AID 446; active = well fitted curve in either direction with a large enough effect, not every such curve was filed as active;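 note: ME-180 cervical cancer cells given 40 pM IL-6 alongside compound; SIE-controlled beta-lactamase reporter measured as 460/530 nm FRET emission ratio; % is set by controls: 0 for no effect and ±100 for the full control effect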)
Conditions: ME-180 (cervical carcinoma) SIE beta-lactamase reporter, IL-6 stimulated, 5 h; at 17.2 µM (top of the series) unless noted
Summary of the method: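 Normalization used AC90 stimulation (300 pM IL-6) and AC90 inhibition (125 nM pan-JAK inhibitor at 40 pM IL-6). The underlying signal is SIE-driven beta-lactamase in ME-180 cells after 5 h IL-6 exposure with compound.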
With `CCOC(=O)NC(Nc1cc(C)on1)(C(F)(F)F)C(F)(F)F` the activity, negative = inhibition was 12.3% (inactive). In the case of `CCOc1cccc(-c2nn3c(-c4ccco4)nnc3s2)c1`, the activity, negative = inhibition is reported as -0.495% (inactive). In the case of `COc1cccc(N2CCN(c3ncnc4c3[nH]c3ccc(F)cc34)CC2C)c1` (stereo not given), the activity, negative = inhibition is reported as -104% (active). In the case of `CCOC(=O)c1ccc(CC2S/C(=C(\C#N)C(C)=O)NC2=O)cc1` (stereo not given), the activity, negative = inhibition is reported as -21.4% (inactive). For `CCCCc1c(C)nn(-c2nnc3c4ccccc4n(C)c3n2)c1C`, the activity, negative = inhibition was -8.34% (inactive). With `Cc1cc2c(c(=O)o1)C(Cc1ccccc1)C(C#N)=C(N)O2` (stereo not given) the activity, negative = inhibition was -12.4% (inactive). With `CCCCOc1ccc(C(=O)Nn2cnnc2)cc1` the activity, negative = inhibition was 8.41% (inactive). For `COC(=O)CSc1nc(C)c(Oc2ccccc2)c(=O)[nH]1`, the activity, negative = inhibition was 7.32% (inactive). For `COc1ccc(OC(=O)c2cc3ccccc3o2)cc1`, the activity, negative = inhibition was 10.1% (inactive). For `COC(=O)C1=C(C)N=C2SC(C)C(=O)N2C1c1ccc(C(=O)OC)cc1` (stereo not given), the activity, negative = inhibition was -11.1% (inactive). For `CC(O)CNc1nc2c(c(=O)n(C)c(=O)n2C)n1CCc1ccccc1` (stereo not given), the activity, negative = inhibition was -8.4% (inactive). For `CCCCn1c(-c2ccc(Cl)cc2)nc2c(=O)n(C)c(=O)[nH]c21`, the activity, negative = inhibition was 27.6% (inactive). In the case of `CN(C1CCS(=O)(=O)C1)S(=O)(=O)c1cccc2nsnc12` (stereo not given), the activity, negative = inhibition is reported as 1.43% (inactive). For `CC1CN(c2oc(-c3cccs3)nc2C#N)CC(C)O1` (stereo not given), the activity, negative = inhibition was 14.9% (inactive). With `COC(=O)CSc1nc(N)nc(C)c1Br` the activity, negative = inhibition was 2.44% (inactive). For `C=C(C)CSc1nc(N)c2c3c(sc2n1)CCC3`, the activity, negative = inhibition was 4.14% (inactive). For `Cc1cc(=O)n2[nH]cnc2n1`, the activity, negative = inhibition was 13.7% (inactive). With `N#Cc1ccc(-c2cccnc2)nc1SCC(=O)Nc1sc2c(c1C#N)CCC2` the activity, negative = inhibition was -7.78% (inactive). With `Cc1ccc(N(CN2C(=O)NC(C)(C)C2=O)CN2C(=O)NC(C)(C)C2=O)cc1` the activity, negative = inhibition was 5.53% (inactive). For `COC(=O)C(NC(=O)c1ccccc1)(Nc1nccs1)C(F)(F)F` (stereo not given), the activity, negative = inhibition was 5.62% (inactive). In the case of `Cc1ccc2c(=O)c(CN(C)C3CCN(C)CC3)c(C)[nH]c2c1C`, the activity, negative = inhibition is reported as 5.33% (inactive). For `C=CCOc1ccc(C2/C(=C(\O)c3ccc(F)cc3)C(=O)C(=O)N2CCCN(C)C)cc1` (stereo not given), the activity, negative = inhibition was 17% (inactive). In the case of `Cc1nc2c(o1)CCc1ccccc1C2O` (stereo not given), the activity, negative = inhibition is reported as 5.73% (inactive). With `COc1ccc2c(c1)[nH]c1c(=O)n(CC3CCCO3)cnc12` (stereo not given) the activity, negative = inhibition was 2.17% (inactive). In the case of `CCOC(=O)CCCCC(=O)NC(CO)C(=O)NC` (stereo not given), the activity, negative = inhibition is reported as 8.86% (inactive). With `CCOc1ccc(C2C(C(=O)c3ccc(C)o3)=C(O)C(=O)N2CCCN(CC)CC)cc1` (stereo not given) the activity, negative = inhibition was 6.24% (inactive). In the case of `CCOC(=O)C1=C(CSc2nc(C)cc(C)c2C#N)OC(N)=C(C#N)C1c1cccs1` (stereo not given), the activity, negative = inhibition is reported as -6.58% (inactive). For `CCc1cccc(CC)c1N(COC)C(=O)Cn1nnc2ccccc21`, the activity, negative = inhibition was -3.83% (inactive). With `COc1ccccc1-c1nnc2sc(COc3ccccc3)nn12` the activity, negative = inhibition was -10.5% (inactive). In the case of `CCCOc1ccc(/C(O)=C2/C(=O)C(=O)N(CCCn3ccnc3)C2c2cccs2)cc1` (stereo not given), the activity, negative = inhibition is reported as 6% (inactive). For `CCCOc1cccc(C2/C(=C(/O)c3ccc(F)cc3)C(=O)C(=O)N2CCN(C)C)c1` (stereo not given), the activity, negative = inhibition was -0.187% (inactive). For `O=C(CSc1nnc(-c2ccco2)c(-c2ccco2)n1)Nc1ccccc1`, the activity, negative = inhibition was -9.01% (inactive). For `CCN(CC)c1nc(N2CCOCC2)c(C#N)c2c1CN(C)CC2`, the activity, negative = inhibition was 9.24% (inactive). In the case of `CN1CCc2c(n(CC(O)CN3C(=O)c4ccccc4S3(=O)=O)c3ccccc23)C1=O` (stereo not given), the activity, negative = inhibition is reported as -6.51% (inactive). For `Cc1cc(C(=O)O)c(CSc2ncn[nH]2)o1`, the activity, negative = inhibition was 8.82% (inactive). With `CNC(=O)CCn1nc(-c2ccccc2)c2ccccc2c1=O` the activity, negative = inhibition was 1.15% (inactive). In the case of `COc1ccc(CSc2nnc(C)n2N)cc1Br`, the activity, negative = inhibition is reported as 8.37% (inactive). With `Cc1cc(C)n(C(=O)CSc2nc3ccccc3o2)n1` the activity, negative = inhibition was 2.26% (inactive). With `CCOc1ccc2nc(SCC(=O)Nc3ncccn3)[nH]c2c1` the activity, negative = inhibition was -2.35% (inactive). For `O=C(CC1SC2=NCCN2C1=O)Nc1ccccc1` (stereo not given), the activity, negative = inhibition was -5.25% (inactive).

Target: Glucocorticoid receptor (Homo sapiens) (UniProt P04150)
Sequence (P04150 whole entry, looked up): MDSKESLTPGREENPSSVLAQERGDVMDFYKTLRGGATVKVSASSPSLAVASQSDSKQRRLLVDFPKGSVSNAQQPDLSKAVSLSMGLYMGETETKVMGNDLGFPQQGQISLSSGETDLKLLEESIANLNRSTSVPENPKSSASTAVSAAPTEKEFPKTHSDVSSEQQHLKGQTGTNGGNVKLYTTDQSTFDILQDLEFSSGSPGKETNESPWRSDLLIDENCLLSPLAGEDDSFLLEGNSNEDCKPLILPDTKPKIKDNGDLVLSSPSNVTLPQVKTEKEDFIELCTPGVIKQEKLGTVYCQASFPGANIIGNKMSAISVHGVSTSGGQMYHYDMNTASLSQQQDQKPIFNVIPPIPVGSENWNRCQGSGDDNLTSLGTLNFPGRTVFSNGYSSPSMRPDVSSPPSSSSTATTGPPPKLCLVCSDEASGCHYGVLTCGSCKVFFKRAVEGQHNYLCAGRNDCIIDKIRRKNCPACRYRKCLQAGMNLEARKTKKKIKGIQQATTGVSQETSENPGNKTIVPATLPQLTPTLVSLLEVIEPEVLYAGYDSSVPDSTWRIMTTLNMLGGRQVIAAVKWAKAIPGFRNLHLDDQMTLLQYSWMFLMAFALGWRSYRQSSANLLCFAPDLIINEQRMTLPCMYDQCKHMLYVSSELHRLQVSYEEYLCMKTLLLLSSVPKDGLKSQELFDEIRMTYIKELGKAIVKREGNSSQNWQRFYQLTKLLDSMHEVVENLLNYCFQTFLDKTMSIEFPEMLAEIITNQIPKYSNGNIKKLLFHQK
Experiment: GR-GFP Redistribution (AID 450); note: potency is the fitted concentration of half-maximal effect
Conditions: U2OS GR-GFP nuclear translocation, laser cytometry, 2 h; series mostly up to 20.6 µM
With `CCOC(=O)NC(Nc1cc(C)on1)(C(F)(F)F)C(F)(F)F` the Potency was > 20.6 µM (inactive). With `CCOc1cccc(-c2nn3c(-c4ccco4)nnc3s2)c1` the Potency was > 20.6 µM (inactive). With `COc1cccc(N2CCN(c3ncnc4c3[nH]c3ccc(F)cc34)CC2C)c1` (stereo not given) the Potency was > 20.6 µM (inactive). For `CCOC(=O)c1ccc(CC2S/C(=C(\C#N)C(C)=O)NC2=O)cc1` (stereo not given), the Potency was > 20.6 µM (inactive). For `CCCCc1c(C)nn(-c2nnc3c4ccccc4n(C)c3n2)c1C`, the Potency was > 20.6 µM (inactive). With `Cc1cc2c(c(=O)o1)C(Cc1ccccc1)C(C#N)=C(N)O2` (stereo not given) the Potency was > 20.6 µM (inactive). For `CCCCOc1ccc(C(=O)Nn2cnnc2)cc1`, the Potency was > 20.6 µM (inactive). With `COC(=O)CSc1nc(C)c(Oc2ccccc2)c(=O)[nH]1` the Potency was > 20.6 µM (inactive). In the case of `COc1ccc(OC(=O)c2cc3ccccc3o2)cc1`, the Potency is reported as > 20.6 µM (inactive). With `COC(=O)C1=C(C)N=C2SC(C)C(=O)N2C1c1ccc(C(=O)OC)cc1` (stereo not given) the Potency was > 20.6 µM (inactive). For `CC(O)CNc1nc2c(c(=O)n(C)c(=O)n2C)n1CCc1ccccc1` (stereo not given), the Potency was > 20.6 µM (inactive). For `CCCCn1c(-c2ccc(Cl)cc2)nc2c(=O)n(C)c(=O)[nH]c21`, the Potency was > 20.6 µM (inactive). With `CN(C1CCS(=O)(=O)C1)S(=O)(=O)c1cccc2nsnc12` (stereo not given) the Potency was > 20.6 µM (inactive). With `CC1CN(c2oc(-c3cccs3)nc2C#N)CC(C)O1` (stereo not given) the Potency was > 20.6 µM (inactive). For `COC(=O)CSc1nc(N)nc(C)c1Br`, the Potency was > 20.6 µM (inactive). For `C=C(C)CSc1nc(N)c2c3c(sc2n1)CCC3`, the Potency was > 20.6 µM (inactive). For `Cc1cc(=O)n2[nH]cnc2n1`, the Potency was > 20.6 µM (inactive). For `N#Cc1ccc(-c2cccnc2)nc1SCC(=O)Nc1sc2c(c1C#N)CCC2`, the Potency was > 20.6 µM (inactive). In the case of `Cc1ccc(N(CN2C(=O)NC(C)(C)C2=O)CN2C(=O)NC(C)(C)C2=O)cc1`, the Potency is reported as > 20.6 µM (inactive). With `COC(=O)C(NC(=O)c1ccccc1)(Nc1nccs1)C(F)(F)F` (stereo not given) the Potency was > 20.6 µM (inactive). In the case of `Cc1ccc2c(=O)c(CN(C)C3CCN(C)CC3)c(C)[nH]c2c1C`, the Potency is reported as > 20.6 µM (inactive). With `C=CCOc1ccc(C2/C(=C(\O)c3ccc(F)cc3)C(=O)C(=O)N2CCCN(C)C)cc1` (stereo not given) the Potency was > 20.6 µM (inactive). For `Cc1nc2c(o1)CCc1ccccc1C2O` (stereo not given), the Potency was > 20.6 µM (inactive). For `COc1ccc2c(c1)[nH]c1c(=O)n(CC3CCCO3)cnc12` (stereo not given), the Potency was > 20.6 µM (inactive). For `CCOC(=O)CCCCC(=O)NC(CO)C(=O)NC` (stereo not given), the Potency was > 20.6 µM (inactive). With `CCOc1ccc(C2C(C(=O)c3ccc(C)o3)=C(O)C(=O)N2CCCN(CC)CC)cc1` (stereo not given) the Potency was > 20.6 µM (inactive). In the case of `CCOC(=O)C1=C(CSc2nc(C)cc(C)c2C#N)OC(N)=C(C#N)C1c1cccs1` (stereo not given), the Potency is reported as > 20.6 µM (inactive). With `CCc1cccc(CC)c1N(COC)C(=O)Cn1nnc2ccccc21` the Potency was > 20.6 µM (inactive). For `COc1ccccc1-c1nnc2sc(COc3ccccc3)nn12`, the Potency was > 20.6 µM (inactive). With `CCCOc1ccc(/C(O)=C2/C(=O)C(=O)N(CCCn3ccnc3)C2c2cccs2)cc1` (stereo not given) the Potency was > 20.6 µM (inactive). For `CCCOc1cccc(C2/C(=C(/O)c3ccc(F)cc3)C(=O)C(=O)N2CCN(C)C)c1` (stereo not given), the Potency was > 20.6 µM (inactive). For `O=C(CSc1nnc(-c2ccco2)c(-c2ccco2)n1)Nc1ccccc1`, the Potency was > 20.6 µM (inactive). In the case of `CCN(CC)c1nc(N2CCOCC2)c(C#N)c2c1CN(C)CC2`, the Potency is reported as > 20.6 µM (inactive). For `CN1CCc2c(n(CC(O)CN3C(=O)c4ccccc4S3(=O)=O)c3ccccc23)C1=O` (stereo not given), the Potency was > 20.6 µM (inactive). With `Cc1cc(C(=O)O)c(CSc2ncn[nH]2)o1` the Potency was > 20.6 µM (inactive). For `CNC(=O)CCn1nc(-c2ccccc2)c2ccccc2c1=O`, the Potency was > 20.6 µM (inactive). For `COc1ccc(CSc2nnc(C)n2N)cc1Br`, the Potency was > 20.6 µM (inactive). In the case of `Cc1cc(C)n(C(=O)CSc2nc3ccccc3o2)n1`, the Potency is reported as > 20.6 µM (inactive). For `CCOc1ccc2nc(SCC(=O)Nc3ncccn3)[nH]c2c1`, the Potency was > 20.6 µM (inactive). With `O=C(CC1SC2=NCCN2C1=O)Nc1ccccc1` (stereo not given) the Potency was > 20.6 µM (inactive).
